Test results published in PubChem BioAssay AID624330 (Southern Research Specialized Biocontainment Screening …, 2012).
Hit rate of the full screen: of about 340,000 compounds, about 2,100 (0.62%) were called active.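 How the source made its calls: active means first-screen hits whose inhibition reached a set limit at any dose in the follow-up dose series; inconclusive means inhibition above the set first-screen limit but never retested; inactive means the rest.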 These entries were drawn from the full list. Potency and affinity values are given separately.

Target: Rac GTPase-activating protein 1 (Homo sapiens) (UniProt Q9H0H5)
Sequence (Q9H0H5 whole entry, looked up): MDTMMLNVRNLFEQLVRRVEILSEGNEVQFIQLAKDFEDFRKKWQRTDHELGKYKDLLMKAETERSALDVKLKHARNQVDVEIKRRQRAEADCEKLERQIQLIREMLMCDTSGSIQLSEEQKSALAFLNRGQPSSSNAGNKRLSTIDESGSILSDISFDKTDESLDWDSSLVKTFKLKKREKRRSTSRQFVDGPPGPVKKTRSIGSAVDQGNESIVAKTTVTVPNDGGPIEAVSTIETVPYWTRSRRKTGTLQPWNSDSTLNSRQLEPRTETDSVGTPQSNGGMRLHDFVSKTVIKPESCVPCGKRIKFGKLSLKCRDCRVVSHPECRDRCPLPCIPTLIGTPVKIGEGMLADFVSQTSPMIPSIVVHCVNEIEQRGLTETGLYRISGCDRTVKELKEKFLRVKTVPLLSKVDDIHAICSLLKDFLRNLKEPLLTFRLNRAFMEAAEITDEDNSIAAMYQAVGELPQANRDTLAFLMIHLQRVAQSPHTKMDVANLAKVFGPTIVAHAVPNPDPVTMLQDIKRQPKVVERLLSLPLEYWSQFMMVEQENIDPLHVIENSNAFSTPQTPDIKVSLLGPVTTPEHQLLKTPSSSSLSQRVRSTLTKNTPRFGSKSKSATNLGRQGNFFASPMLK
Test: blockers of MgcRacGAP-driven Rac1 GTP hydrolysis – biochemical, ADP Hunter fluorescence, primary and confirmatory, confirmation (AID 624330);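 further: fluorescence reports GDP produced by GAP-driven GTP hydrolysis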
Settings: MgcRacGAP-stimulated Rac1 GTP hydrolysis, at 30 µM, active compounds read high, GST-tagged Rac1 F28L mutant substrate

inhibition, inactive:
NS(=O)(=O)c1ccc(CNC(=O)Cc2ccc(S(=O)(=O)N3CCOCC3)s2)cc1 9.4%
C/C(=N\NC(=O)c1c[nH]c2ccccc12)c1ccc2c(c1)OCO2 12.8%
Fc1ccccc1/C=N/N1CCN(Cc2ccccc2Cl)CC1 -7.94%
CCN(CC)S(=O)(=O)c1ccc(NC(=O)c2cccc3c2C(=O)N(CCOC)C3)cc1 8.69%
Cc1ccccc1N1C(=O)C(Cl)=C(N2CCCCCC2)C1=O -5.76%
CN1CCN(C2=C(Cl)C(=O)c3ccccc3C2=O)CC1 12.8%
COC(=O)[C@]1(Cc2ccccc2)N[C@H](CN(C)C(=O)c2ccc(F)cc2)[C@@H]2C(=O)N(C)C(=O)[C@@H]21 1.31%
Cc1c2ccccc2c(C)c2c1ccc1ccccc12 0.81%
CCCCC[n+]1cccc2c3ccccc3ccc21 16.4%
O=C(Nc1cccc2ccccc12)N1CCOCC1 -1.28%
O=C(Cc1cccs1)Nc1nncs1 0.97%
CCOC(=O)N1CCN(C(=O)c2ccc3c(=O)n(CCc4ccccc4)c(=S)[nH]c3c2)CC1 5.18%
Cc1ccc(Cl)cc1N1CCN(C(=O)Cn2ccc3ccccc3c2=O)CC1 4.81%
CCOc1ccc(CCNC(=O)C2CCN(c3nnc(-n4cccc4)s3)CC2)cc1 -0.04%
CCN1CCN(CCCNC(=O)C2CCN(c3nnc(-n4cccc4)s3)CC2)CC1 16.4%
CCOCC(=O)Nc1ccc(-c2cn3cccnc3n2)cc1 1.23%
CCCCn1nc(C(=O)Nc2cc(C(F)(F)F)ccc2N2CCOCC2)ccc1=O 4.58%
O=C(CSc1nnnn1-c1cccc2ccccc12)Nc1ccc(N2CCOCC2)c(Cl)c1 -5.56%
Cc1cccc(N=Cc2c(O)cc(C)oc2=O)c1 5.21%
CCOc1ccc(N=Cc2c(O)cc(C)oc2=O)cc1 30%
CC1Cc2ccccc2N1C(=O)COc1nc2ccccc2nc1N1CCOCC1 (stereo not given) 0.29%
Cc1ccccc1N=C/C=C1\N(C)c2ccccc2C1(C)C 4.55%
CN1/C(=C\C=N\O)C(C)(C)c2ccccc21 15.1%
CN1/C(=C/C=N/NC(=O)c2ccc([N+](=O)[O-])cc2)C(C)(C)c2ccccc21 2.66%
CO/N=C/C=C1/N(C)c2ccccc2C1(C)C 6.44%
CN1/C(=C\C=Nc2ccc3ccccc3c2)C(C)(C)c2ccccc21 12.2%
CN1/C(=C\C=N\NC(=O)c2cccnc2)C(C)(C)c2ccccc21 4.5%
COC(=O)CCCCC(=O)C1C(=O)CC(C)(C)C(C(=O)OC)C1=O (stereo not given) 2.31%
CC1(C2CC(C(F)(F)F)n3nc(C(=O)O)cc3N2)CC1 (stereo not given) 5.89%
O=C(Nc1ccc(C(=O)N2CCCCC2)cc1)c1ccccc1Br 3.41%
COc1ccc(/C=C/C(=O)Oc2ccc(/C=N/NC(=O)c3ccccc3)cc2)cc1OC 3.85%
O=C(CN1CCN(Cc2ccccc2)CC1)N/N=C/c1cccs1 2.1%
N/C(Cc1ccc([N+](=O)[O-])cc1)=N\OC(=O)C(c1ccccc1)c1ccccc1 8.53%
NC(CSCc1ccccc1Cl)C(=O)O (stereo not given) -0.96%
CCc1ccc(OCC(=O)N2CC(C(N)=O)Oc3ccccc32)cc1 (stereo not given) 4.28%
COc1cc(/C=C(\C#N)c2nc3ccccc3[nH]2)cc(Br)c1OCc1ccccc1 6.48%
Cc1ccc2nc(/C(C#N)=C/c3ccccc3C(=O)O)[nH]c2c1 16%
COc1cc(/C=C(\C#N)c2nc3ccccc3[nH]2)cc(Br)c1OCc1ccc(F)cc1 6.53%
COc1cc(/C=C(\C#N)C(=O)c2c(C)[nH]c3ccccc23)cc(OC)c1OC 15.4%
COc1cc(/C=C(/C#N)c2nc3ccccc3c(=O)[nH]2)ccc1O 19.3%
Cc1cc2nc(/C(C#N)=C/c3ccncc3)[nH]c2cc1C 10.2%
COc1ccc(/C=C(\C#N)C(=O)c2c(C)[nH]c3ccccc23)cc1OC 10.7%
COc1ccc(/C=C(\C#N)c2nc3ccccc3[nH]2)cc1O 18.2%
O=C(CCn1cnnn1)NC1CCCN(Cc2ccccc2F)C1 (stereo not given) -0.5%
CN(C)c1ccc(C=NNC(=O)c2cccnc2)cc1 1.95%
CCCCN(C(=O)c1ccc2c(c1)S(=O)(=O)N=C1CCCCCN12)c1c(N)n(CCCC)c(=O)[nH]c1=O -0.05%
CC1C(=O)Nc2ccc(S(=O)(=O)NCc3ccc(Cl)cc3)cc2NC1=O (stereo not given) 7.58%
Cc1ccc(F)cc1NC(=O)CCOc1ccccc1 -2.1%
CCCc1cc(=O)n2nc(N3CCC(C(=O)NCc4ccco4)CC3)sc2n1 4.69%
COc1cc2c(cc1NC(=O)c1ccncc1)oc1ccccc12 14.9%
C=Cn1cc(CNC[C@H]2O[C@@H](n3ccc(N)nc3=O)[C@H](O)[C@@H]2O)c(C)n1 0.77%
COc1ccc(CCNS(=O)(=O)c2ccc(-n3cnnn3)cc2)cc1OC 4.09%
O=C(Nc1nc2ccccc2[nH]1)Nc1ccccc1F -2.47%
CCCc1ccc2oc(C(=O)N3CCCC3)c(C)c2c1 3.8%
O=C(NC1CCN(S(=O)(=O)c2ccc(F)cc2)CC1)c1cccc(F)c1 4.4%
Cc1cc2nc3ccc(N(C)C)cc3nc2cc1N 18.1%
Cc1ccc(-n2nc3cc(C)c(N)cc3n2)cc1 8.27%
CS(=O)(=O)N1CCN(c2ccccc2NC(=O)c2ccc(Cl)cc2)CC1 13.8%
CC(=O)c1ccc(Nc2ccc([N+](=O)[O-])c3nonc23)cc1 4.9%
O=[N+]([O-])c1c(Nc2ccccc2O)cc(Cl)c2nonc12 16.1%
O=[N+]([O-])c1ccc2nonc2c1Nc1ccccc1 5.91%
CN(C)c1cc(Nc2ccc(O)cc2)c([N+](=O)[O-])c2nonc12 13.9%
O=[N+]([O-])c1c(Nc2ccc(O)cc2)cc(Cl)c2nonc12 16.8%
O=[N+]([O-])c1ccc(Nc2ccccc2O)c2nonc12 19.7%
Cn1c(/N=C/c2ccccc2[N+](=O)[O-])nc2ccccc21 2.88%
CC(=O)N1CCC(N(CCN2CCOCC2)C(=S)Nc2cc(C)cc(C)c2)CC1 9.32%
Cc1ccc2cc(CN(CC(C)C)S(=O)(=O)c3cccc4nonc34)c(=O)[nH]c2c1 9.22%
CC(/C=C/C=C/c1ccccc1)=N/NC(=O)C(O)c1ccccc1 (stereo not given) 13.5%
C=COCCCNc1ncnc2sc(-c3ccccc3)cc12 23.7%
OCCOCCNc1ncnc2sc(-c3ccccc3)cc12 23%
O=C(NCCCN1CCCC1)c1ccc2c(c1)N(Cc1ccc(F)cc1)C(=O)c1ccccc1S2=O (stereo not given) 6.31%
CSc1n[nH]c(NCc2ccc(C)cc2)n1 -0.45%
CC(C)(C)c1nc(N)nc(=O)[nH]1 4.68%
Nc1nc(N)c2[nH]c(-c3ccccc3)nc2n1 6.78%
COc1cc(O)c2c(c1)COC2=O 4.96%
C=CCc1cc(OC)ccc1OCCON1C(=O)CCC1=O 8.6%
CN(C)c1cccc(C(=O)OCC(=O)NC(=O)NCc2ccccc2)c1 -0.47%
CCOC(=O)c1cnc(Nc2ccccc2)nc1C(F)(F)F 1.7%
Cc1c(N=Cc2ccc(-c3ccc(Cl)cc3)o2)c(=O)n(-c2ccccc2)n1C 3.54%
O=C(Cc1cccc(C(F)(F)F)c1)OCN1C(=O)c2ccccc2C1=O 4.25%
CCS(=O)(=O)c1ccc(O)c(NC(=O)CCCC(=O)O)c1 13.8%
CCCCCC(=O)Nc1cc(S(=O)(=O)N2CCCCC2)ccc1N1CCCCC1 9.51%
Cc1ccc(-c2nc(CS(=O)(=O)CC(=O)NCc3cccc(F)c3)c(C)o2)cc1 7.24%
CC#C[C@@H](CC)c1ccc2ccn(C)c2c1 9.11%
O=C1c2cc(CO)cc(O)c2C(=O)c2c(O[C@@H]3OC(CO)[C@@H](O)[C@@H](O)[C@@H]3O)cccc21 (stereo not given in full) 7.99%
O=C1c2c(O)cccc2C(C2OC(CO)[C@@H](O)[C@H](O)[C@H]2O)c2cc(CO)cc(O)c21 (stereo not given in full) 11.8%
Cc1ccc2c(C(=O)N3CCN(c4ccccc4)CC3)cc(-c3cccnc3)nc2c1C 6.48%
COC(=O)CC1SC(=O)NC1=Nc1ccc(C)cc1 (stereo not given) 8.37%
COC(=O)CC1SC(=O)NC1=Nc1ccc(OC)cc1 (stereo not given) 6.86%
Cc1cc(Nc2ccccc2Cl)n2nnnc2n1 2.54%
COC(=O)CSc1nc(N)c2c3c(sc2n1)C(c1ccccc1)SC(c1ccccc1)C3 (stereo not given) 6.76%
O=C1C(=O)c2ccc(-c3ccccc3)cc2-c2ccccc21 7.95%
O=C1C(=C(O)c2ccccc2)C(=O)c2ccccc21 8.92%
COc1ccc(N(CC(=O)Nc2ccccc2F)S(=O)(=O)c2ccc(OC)c(OC)c2)cc1 -10.3%
COc1ccc(C(=O)Nc2cccc3nc(C)ccc23)cc1OC 12.2%
